High-throughput results (PubChem BioAssay)
Only some compounds are listed: those with a hit (about 2.7% of all), similar ones and a draw of the others.
GSIS activator: GLuc luminescence reporter in INS-1E cells, primary screen for activators of glucose-dependent secretion of insulin | activation, % at 16.6 µM | 370,000 tested, 0.61% active | INS-1E GLuc reporter insulin secretion, 2-3 h;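 active means lowest replicate activation of at least 40%, so every replicate reaches that level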;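 further: 0% = median of neutral control wells and 100% = median of IBMX positive control wells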
MITF act: increases MITF-driven TRPM1 promoter luciferase signal; SK-MEL-5 TRPM1-promoter luciferase, 24 h; % of positive control, neutral wells = 0; activation, % at 12.5 µM; 300,000 tested, 0.75% active;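 active means mean activation of at least 80% with every replicate also reaching 80%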;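 further: 0% = neutral control wells and 100% = parthenolide positive control wells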
Wnt act: activates Wnt/beta-catenin signaling in a reporter cell assay. activator, plate reader. activation, % at 9.35 µM. 300,000 tested, 1.2% active; in the data active means activation above about 30%, passing the limit was not always enough;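 further: 0% = neutral control wells and 100% = positive control wells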
CFTR F508del cor: correctors of CFTR F508del function in bronchial epithelial cells; CFBE cells, YFP halide quenching; stimulated with forskolin plus potentiator P3; % fluorescence drop versus neutral controls; 350,000 tested, 0.36% active; activity (quench increase), % at 7.58 µM;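 active means mean added fluorescence quench of at least 8% versus neutral control, with both replicates also reaching 8%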;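 further: cells transiently co-express mutant CFTR-F508del with the halide-sensitive YFP; corrector assay measuring rescue of mutant channel to the surface after 24 h compound exposure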
Env fusion inh: HIV envelope-mediated fusion inhibition; HeLa-JRFL Env/CEM21 cell fusion, luciferase; inhibition, % at 12.3 µM; 360,000 tested, 1.1% active; AID 651610;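 active means mean replicate inhibition score of at least 50 and every replicate individually at or above 50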;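 further: 0% = plate neutral controls and 100% = maraviroc near 300 nM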
Active calls of the source: *; · = not tested or not shown; [ ] = remark or other dose.

SMILES	GSIS activator	MITF act	Wnt act	CFTR F508del cor	Env fusion inh
COC(=O)[C@@H]1[C@@H](CO)[C@@H]2Cn3c(ccc(-c4ccccc4)c3=O)[C@H]1N2CC1CCOCC1	3.3	·	·	-1.5	·
COCCNC(=O)c1c(N)n(CCC(C)C)c2nc3ccccc3nc12	-19.0	-10.2	·	·	58.9*
Cc1cccc(S(=O)(=O)N2[C@@H]3c4ccc(-c5ccc(F)cc5)c(=O)n4C[C@H]2[C@H](CO)[C@H]3C(=O)O)c1	2.1	·	·	·	-1.7[16.7 µM]
COc1ccc(C(CNC(=O)Cc2ccc(Cl)c(Cl)c2)N2CCCCC2)cc1 (configuration not stated)	-27.7	15.2	1.7	-1.4	5.1
O=C(Cc1ccccc1)N1C[C@@H]2[C@H](c3ccccc31)[C@@H](CO)N2Cc1ccccc1	5.3	·	·	1.1	·
CN1CCN(c2cccc3c2C(=O)c2ccccc2C3=O)CC1	8.8	3.3	-2.2	0.8	-27.1
CN1C(=O)/C(=C/c2ccc(N3CCCCCC3)o2)C(=O)NC1=S	-10.6	·	44.1*	·	-124.9
CCNC(=O)[C@H]1O[C@@H](n2cnc3c(N)ncnc32)[C@H](O)[C@@H]1O	·	-6.0	0.4	-2.6	-1.5
CN1C(=O)/C(=C\c2ccc(N3CCCCC3)o2)C(=O)NC1=S	·	·	49.7*	·	-122.6
CC=Cc1ccc2n(c1=O)C[C@@H]1[C@@H](CO)[C@H](C(=O)OC)[C@H]2N1S(=O)(=O)c1cccc(C)c1 (mixture of isomers)	3.4	·	·	·	61.1*[16.7 µM]
O=P(NC(c1ccccc1)c1ccccc1)(Oc1ccccc1)Oc1ccccc1	40.3*	12.9	·	·	26.3
NC(=O)c1cn(C2OC(CO)C(O)C2O)c2ncnc(N)c12 (configuration not stated)	2.5	-82.4	-20.7	-3.6	89.5*
O=P(Nc1ccccc1)(Oc1ccccc1)Oc1ccccc1	3.6	·	-2.1	-0.7	15.4
O=C(Cc1ccc(Cl)c(Cl)c1)NCC1(N2CCOCC2)CCCCC1	0.5	4.2	44.9*	-0.4	11.4
CC(=O)OC1CC2OC3C=C(C)CCC3(C)C1(C)C21CO1 (configuration not stated)	-11.8	·	-3.4	-9.0	·
CN1C(=O)/C(=C\c2ccc(N3CCCCCC3)cc2)C(=O)NC1=S	-21.8	·	4.2	1.3	-4.5
c1ccc(Nc2ccc(Nc3ccccc3)cc2)cc1	20.0	86.3*	29.9	-0.2	·
CC1CCN(C(CC(=O)c2ccccc2)C(=O)c2ccccc2)CC1 (configuration not stated)	·	1.7	50.6*	-0.8	-11.6
Nc1ncnc2c1ncn2[C@@H]1O[C@H](COP(=O)(O)CP(=O)(O)O)[C@@H](O)[C@H]1O	·	-3.8	-3.5	0.5	7.3
Cc1cccc(S(=O)(=O)N2[C@@H]3Cn4c(ccc(-c5ccncc5)c4=O)[C@H]2[C@@H](C(=O)O)[C@@H]3CO)c1	4.9	·	·	1.5	·
Cc1ccc(N)c(C(=O)c2ccc(Br)cc2)c1	29.4	0.4	1.5	0.0	3.2
CC(=O)O[C@H]1C[C@@H]2OC3C=C(C)CCC3(C)[C@@]1(C)[C@@]21CO1 (some centres not stated)	·	·	-25.1	-0.4	71.6*
CC(C)NC(=O)N1C[C@@H]2C(c3ccc(Br)cc3)[C@H](C1)N2CC1CC1 (some centres not stated)	-8.1	·	·	·	·
N#Cc1c(Br)n(C2OC(CO)C(O)C2O)c2ncnc(N)c12 (configuration not stated)	-4.0	·	-5.6	0.7	-1.1
CC=Cc1ccc2n(c1=O)C[C@@H]1[C@@H](CO)[C@H](C(=O)O)[C@H]2N1S(=O)(=O)c1ccccc1C (mixture of isomers)	-0.5	·	·	0.1	·
SMILES	GSIS activator	MITF act	Wnt act	CFTR F508del cor	Env fusion inh
C[C@H](CO)N1C[C@H](C)[C@@H](CN(C)C(=O)Oc2ccccc2)OCc2ccccc2-c2c(n(C)c3ccccc23)C1=O	-32.7	·	·	·	·
CN1CCN(c2ccc3c(c2)S(=O)(=O)c2ccccc2C3=O)CC1	12.3	92.9*	24.7	-0.1	-9.9
CCOC(=O)[C@]12Cc3ccc(C)cc3[C@H]1N(C1CCCCC1)C(=O)c1cc(OC)ccc12	3.7	·	-1.4	20.0*	-14.5
O=C(c1ccccc1)C(CN1CCCC1)c1ccccc1 (configuration not stated)	-19.5	-98.7	·	·	-43.5
COC(=O)[C@H]1[C@H](CO)[C@H]2Cn3c(ccc(C4=CCCC4)c3=O)[C@@H]1N2CC1CCCC1	5.3	·	·	-0.3	·
N#Cc1cn(C2OC(CO)C(O)C2O)c2ncnc(N)c12 (configuration not stated)	4.8	·	-2.5	-3.0	84.8*
C=CCN1[C@@H]2CN(C(C)=O)C[C@H]1C2c1ccccc1 (some centres not stated)	-3.8	·	·	·	·
O=C(O)[C@H]1[C@H](CO)[C@H]2Cn3c(ccc(-c4ccncc4)c3=O)[C@@H]1N2C(=O)C1CCC1	20.9	·	·	1.2	·
COc1ccc(Cc2nccc3cc(OC)c(OC)cc23)cc1OC	28.8	-25.4	-3.7	1.8	57.0*
O=C1NC(=O)C(=Cc2c(Cl)cccc2Cl)C(=O)N1	8.3	-19.4	-4.5	8.7*	-15.0
COc1ccc(CC2=NCCc3cc(OC)c(OC)cc32)cc1OC	8.2	·	4.4	2.1	0.6
CCOc1cc(CNCCc2c[nH]c3ccccc23)cc(Cl)c1OC	·	-2.5	-2.1	1.8	68.0*
CS(=O)(=O)N1C[C@@H]2C(c3ccc(Br)cc3)[C@H](C1)N2CC1CC1 (some centres not stated)	2.7	·	·	·	·
O=C(Nc1ccncc1)c1cccn(Cc2ccccc2)c1=O	8.7	-18.0	-8.1	-0.2	56.0*
Cc1ccc(N)c(N)c1	-6.9	99.0*	29.1	2.1	·
C[C@]12CCC3=C4CCC(=O)C=C4CC[C@H]3C1CC[C@@H]2O (some centres not stated)	11.8	-18.2	-1.5	-2.5	56.4*
CC(C)NC(=O)N1C[C@@H]2C(c3ccccc3)[C@H](C1)N2CC1CC1 (some centres not stated)	11.0	·	·	·	·
COc1ccc(-c2ccc([C@@H]3[C@H](CO)N4CCCCN(C(=O)Cc5ccccc5)C[C@@H]34)cc2)cc1	-5.4	·	·	-1.3	·
CNc1ccc2oc(C[C@H]3O[C@@]4(CC[C@H]3C)O[C@H]([C@H](C)C(=O)c3ccc[nH]3)[C@H](C)C[C@H]4C)nc2c1C(=O)O	·	-100.8	-22.4	2.7	90.3*
NC(=O)c1c(Br)n(C2OC(CO)C(O)C2O)c2ncnc(N)c12 (configuration not stated)	-12.2	·	-18.8	3.7	70.7*
CCOC(=O)[C@]12Cc3ccc(C)cc3[C@H]1N(C1CCCCC1)C(=O)c1ccccc12	-22.6	·	-3.0	-3.1	16.1
Cc1ccc(C(=O)N[C@@H](C)CN2C3=NC[C@@H](Cc4ccccc4)N3C[C@H]2Cc2ccc(O)cc2)cc1Br	-52.9	·	23.8	2.9	75.3*
CC(=O)N1C[C@@H]2C(c3ccc(Br)cc3)[C@H](C1)N2CC1CC1 (some centres not stated)	9.3	·	·	·	·
CC(C)NS(=O)(=O)c1ccc(OCC(=O)N2CCN(Cc3ccc4c(c3)OCO4)CC2)c(Cl)c1	0.3	-17.3	·	·	74.2*
